The values that follow come from PubChem BioAssay (NCATS).

Inconclusive results are not listed. Calls of active or inactive are those of the source. Unless noted, calls follow the shape of the dose curve; as a rule, active = well fitted inhibition curve with a large enough effect; inconclusive = small, poorly fitted or top-dose-only effect; inactive = no such curve, though single readings can be large or run the other way.

The first test can be described thus: Primary qHTS for small molecule stabilizers of the endoplasmic reticulum resident proteome: Secreted ER Calcium Modulated Protein (SERCaMP) assay (AID 1508630). Also: % is scaled to controls: 0 for no effect and ±100 for the full control effect. The note with it: SH-SY5Y GLuc-SERCaMP (Gaussia luciferase released on ER calcium loss) secretion, thapsigargin, luminescence; series mostly up to 38.4 µM; activity change, negative = inhibition: at the top concentration. The method in brief: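 GLuc-SERCaMP-expressing SH-SY5Y cells, pretreated 16 h with compound, are challenged with thapsigargin to empty ER calcium stores; after 4 h, coelenterazine is added directly to the medium and luminescence is imaged.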
For orientation: qHTS replaces the single test concentration by a dilution series.
Consider `COc1ncnc(NS(=O)(=O)c2ccc(N)cc2)c1OC`, for which the Potency entry is “inactive”.
With `CC(C)(Sc1cc(C(C)(C)C)c(O)c(C(C)(C)C)c1)Sc1cc(C(C)(C)C)c(O)c(C(C)(C)C)c1`, the “activity change, negative = inhibition” value was -23.2% [at 13 µM] (inactive).
Take `O=c1cc(O)c(Cl)c[nH]1`: the Potency entry is “inactive”.
Same read-out and setting: to `Cc1noc(NS(=O)(=O)c2ccc(N)cc2)c1C` belongs “inactive”; to `COc1cccc(N(C)C(=S)Oc2ccc3c(c2)CCCC3)n1`, “inactive”.
Take `O=c1oc2c(O)c(O)cc3c(=O)oc4c(O)c(O)cc1c4c23`: the “activity change, negative = inhibition” value is 28.1% (inactive).
As for `Cc1nnc(NS(=O)(=O)c2ccc(N)cc2)s1`, the Potency result was “inactive”.
In the case of `Nc1ccc(S(=O)(=O)Nc2ccccn2)cc1`, the “activity change, negative = inhibition” value was 12.6% (inactive).
Turning to `NNC(=O)c1ccncc1`, the Potency result is “inactive”.
Take `NC(N)=NC(N)=NCCc1ccccc1`: the “activity change, negative = inhibition” value is 13.6% (inactive).
In the case of `CC(C)(C)NC(=O)[C@H]1CC[C@H]2[C@@H]3CC[C@H]4NC(=O)C=C[C@]4(C)[C@H]3CC[C@]12C`, the Potency entry is “inactive”.
For the compound `CCOC(=O)c1ccc(C#Cc2ccc3c(c2)C(C)(C)CCS3)nc1`, the Potency result was “inactive”.
On the same count and under the same terms, next, `CNC1CCCN(c2c(F)cc3c(=O)c(C(=O)O)cn(C4CC4)c3c2OC)C1` (stereo not drawn): “inactive”.
For the compound `Clc1ccccc1CN1CCc2sccc2C1`, the “activity change, negative = inhibition” value is 103% (inactive).
Still for that read-out and setting: next, `CCN[C@H]1C[C@H](C)S(=O)(=O)c2sc(S(N)(=O)=O)cc21`: 2.1% (inactive).
Turning to `O=C(NCC1CN(c2ccc(N3CCOCC3=O)cc2)C(=O)O1)c1ccc(Cl)s1` (stereo not drawn), the Potency entry is “inactive”.
On to `CCn1cc(C(=O)O)c(=O)c2cc(F)c(N3CCNCC3)nc21`, for which the “activity change, negative = inhibition” value is -20.3% (inactive).
Consider `O=C(O)CSCC(=O)NC1CCSC1=O` (stereo not drawn), for which the Potency entry is “inactive”.
In the case of `CNNCc1ccc(C(=O)NC(C)C)cc1`, the Potency result is “inactive”.
On the same count and under the same terms, next, `CCCOc1ccc(C(=O)OCCN(CC)CC)cc1N`: “inactive”.
With `COc1cc2c(Nc3ccc(Br)cc3F)ncnc2cc1OCC1CCN(C)CC1`, the “activity change, negative = inhibition” value is 101% (inactive).
`COc1cc([C@@H]2c3cc4c(cc3[C@H](O)[C@H]3COC(=O)[C@H]23)OCO4)cc(OC)c1OC`: the Potency entry was “inactive”.
For `COc1ccccc1OCC(O)COC(N)=O` (stereo not drawn), the “activity change, negative = inhibition” value is 31% (inactive).
The same measure, in the same setting: to `O=NN(CCCl)C(=O)NC1CCCCC1` belongs 0% (inactive).
`CN1CCN(c2c(F)cc3c(=O)c(C(=O)O)cn4c3c2OCN4C)CC1`: the Potency result was “inactive”.
Regarding `COc1cc(NCc2ccc3nc(N)nc(N)c3c2C)cc(OC)c1OC`, the Potency result was “inactive”.

A short description of a further test: A High-Content qHTS Against Drug Library for the Identification of Small Molecules that Inhibit DYT1 Early Onset Primary Dystonia-Associated Cell Pathology (AID 1645839; calls by dose curve). The note with it: HEK293 Flp-In EGFP-delE TorsinA, punctate imaging, 48 h; series mostly up to 46.1 µM; % pathology change, negative = correction: at the top concentration. The method in brief: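 In this high-content image screen, delE TorsinA mislocalization in inducible Flp-In 293 cells is scored as %pathology, with cell count serving as the counterscreen. Compound exposure lasts 48 h under tetracycline induction in reduced-serum medium.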
As for `Cc1ncc([N+](=O)[O-])n1CCO`, the “% pathology change, negative = correction” value (from here on “% pathology change”) is 14.8% (inactive).
Consider `S=P(N1CC1)(N1CC1)N1CC1`, for which the “% pathology change” value was -22% [at 104 µM] (inactive).
On the same count and under the same terms, next, `CO[C@@H]1[C@@H](OC(N)=O)[C@@H](O)[C@H](Oc2ccc3c(O)c(NC(=O)c4ccc(O)c(CC=C(C)C)c4)c(=O)oc3c2C)OC1(C)C`: -4.22% (inactive); `COc1c(N2CCNC(C)C2)c(F)cc2c(=O)c(C(=O)O)cn(C3CC3)c12` (stereo not drawn): 1.4% (inactive).
Still for that read-out and setting: to `Cc1ccnc2c1NC(=O)c1cccnc1N2C1CC1` belongs 10.6% (inactive); to `CCn1cc(C(=O)O)c(=O)c2cc(F)c(N3CCNCC3)cc21`, 4.95% (inactive); to `CN1CCN(c2c(F)cc3c(=O)c(C(=O)O)cn(CCF)c3c2F)CC1`, 8.82% (inactive).
With `CC(=O)[C@H]1CC[C@H]2[C@@H]3CC=C4C[C@@H](O)CC[C@]4(C)[C@H]3CC[C@]12C`, the “% pathology change” value was 17.9% (inactive).
For the compound `COc1ncnc(NS(=O)(=O)c2ccc(N)cc2)c1OC`, the “% pathology change” value was 17.7% (inactive).
On to `CC(C)(Sc1cc(C(C)(C)C)c(O)c(C(C)(C)C)c1)Sc1cc(C(C)(C)C)c(O)c(C(C)(C)C)c1`, for which the “% pathology change” value was 8.88% (inactive).
As to `O=c1cc(O)c(Cl)c[nH]1`, the “% pathology change” value is 22.5% (inactive).
On the same count and under the same terms, next, `Cc1noc(NS(=O)(=O)c2ccc(N)cc2)c1C`: -1.4% (inactive); `COc1cccc(N(C)C(=S)Oc2ccc3c(c2)CCCC3)n1`: -1.12% (inactive).
Same read-out and setting: to `O=c1oc2c(O)c(O)cc3c(=O)oc4c(O)c(O)cc1c4c23` belongs 17.3% [at 19.1 µM] (inactive); to `Cc1nnc(NS(=O)(=O)c2ccc(N)cc2)s1`, 2.93% (inactive).
The same measure, in the same setting: next, `Nc1ccc(S(=O)(=O)Nc2ccccn2)cc1`: -7.75% (inactive); `NNC(=O)c1ccncc1`: 0.645% (inactive); `NC(N)=NC(N)=NCCc1ccccc1`: -23.5% (inactive).
In the case of `CC(C)(C)NC(=O)[C@H]1CC[C@H]2[C@@H]3CC[C@H]4NC(=O)C=C[C@]4(C)[C@H]3CC[C@]12C`, the “% pathology change” value was -16.5% (inactive).
On the same count and under the same terms, next, `CCOC(=O)c1ccc(C#Cc2ccc3c(c2)C(C)(C)CCS3)nc1`: -23% (inactive); `CNC1CCCN(c2c(F)cc3c(=O)c(C(=O)O)cn(C4CC4)c3c2OC)C1` (stereo not drawn): 14.4% (inactive).
Consider `Clc1ccccc1CN1CCc2sccc2C1`, for which the “% pathology change” value was 0.942% (inactive).
On the same count and under the same terms, to `CCN[C@H]1C[C@H](C)S(=O)(=O)c2sc(S(N)(=O)=O)cc21` belongs -21.3% (inactive).
Same read-out and setting: next, `O=C(NCC1CN(c2ccc(N3CCOCC3=O)cc2)C(=O)O1)c1ccc(Cl)s1` (stereo not drawn): 8.66% (inactive); `CCn1cc(C(=O)O)c(=O)c2cc(F)c(N3CCNCC3)nc21`: 9.95% (inactive); `O=C(O)CSCC(=O)NC1CCSC1=O` (stereo not drawn): 12.5% (inactive).
Same read-out and setting: next, `CNNCc1ccc(C(=O)NC(C)C)cc1`: 19.7% (inactive).
